Measurements published in the supplement of paper PMC8728848.
Many of the other results were omitted from the sample, so the strongest signals are more common in it than they were.

How the values were obtained:
Test in all cases: glycan array binding signal (z-score within array); higher = stronger binding
Conditions in all cases: glycan notation: IUPAC condensed, linker removed
[1] = system: Neu5Ac(a2-3)Gal6S(b1-4)GlcNAc
Method in brief: (§1)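 Glycan array data were curated from 3228 arrays in the Consortium for Functional Glycomics database and kept only where the protein sequence was available. Glycan names were converted to IUPAC-condensed notation, and columns mapping to the same glycan were averaged. The binding signal is a within-array Z-score, averaged across arrays of the same protein sequence at different concentrations or buffers and across linkers. Negative Z-scores can be read as non-binding.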

[2] = system: Neu5Ac(a2-6)Gal(b1-3)GlcNAc(b1-3)[Gal(b1-4)GlcNAc(b1-6)]Gal(b1-4)Glc
Method in brief: as §1

[3] = system: Neu5Ac(a2-3)[Neu5Ac(a2-6)]GalNAc
Method in brief: as §1

[4] = system: Neu5Ac(a2-3)GalNAc
Method in brief: as §1

[5] = system: Neu5Ac(a2-3)[GalNAc(b1-4)]Gal(b1-4)Glc
Method in brief: as §1

[6] = system: Neu5Ac(a2-6)Gal(b1-4)GlcNAc(b1-2)Man(a1-3)[GlcNAc(b1-2)Man(b1-4)GlcNAc(b1-2)Man(a1-6)]Man(b1-4)GlcNAc(b1-4)GlcNAc
Method in brief: as §1

[7] = system: Neu5Ac(a2-3)Gal6S(b1-4)[Fuc(a1-3)]GlcNAc6S(b1-3)Gal(b1-4)Glc
Method in brief: as §1

[8] = system: Neu5Ac(a2-6)Gal(b1-4)GlcNAc(b1-2)Man(a1-3)[Neu5Ac(a2-6)Gal(b1-4)GlcNAc(b1-2)Man(a1-6)]Man(b1-4)GlcNAc(b1-4)GlcNAc
Method in brief: as §1

[9] = system: Neu5Ac(a2-6)Gal(b1-4)GlcNAc(b1-2)Man(a1-3)[Neu5Gc(a2-6)Gal(b1-4)GlcNAc(b1-2)Man(a1-6)]Man(b1-4)GlcNAc(b1-4)GlcNAc
Method in brief: as §1

[10] = system: Neu5Ac(a2-6)Gal(b1-4)GlcNAc(b1-2)Man(a1-3)[Neu5Ac(a2-6)Gal(b1-4)GlcNAc(b1-2)Man(a1-6)]Man(b1-4)GlcNAc(b1-4)[Fuc(a1-6)]GlcNAc
Method in brief: as §1

## Epa22
[1]
  glycan array binding signal (z-score): -0.771
[2]
  glycan array binding signal (z-score): -0.487

## LcI (Legionella pneumophila)
[3]
  glycan array binding signal (z-score): -0.437

## BambL (Burhholderia ambifaria), Q0B4G1
[4]
  glycan array binding signal (z-score): -0.313

## SpGH101 (Streptococcus pneumoniae), Q8DR60
[1]
  glycan array binding signal (z-score): -0.178
[5]
  glycan array binding signal (z-score): -0.199
[3]
  glycan array binding signal (z-score): -0.195
[2]
  glycan array binding signal (z-score): -0.168
[6]
  glycan array binding signal (z-score): 0.015

## MIC3-MAR1b (Eimeria tenella), B6VCV4
[7]
  glycan array binding signal (z-score): 0.282
[8]
  glycan array binding signal (z-score): 4.75
[9]
  glycan array binding signal (z-score): 0.504

## MIC3-MAR5 (Eimeria tenella), B6VCV4
[8]
  glycan array binding signal (z-score): 1.71

## Wza (Escherichia coli), P0A930
[2]
  glycan array binding signal (z-score): 0.652
[10]
  glycan array binding signal (z-score): -0.578
